Screening data as filed in PubChem BioAssay.
Peg3 promoter – reduces Peg3 promoter-driven luciferase expression in HeLa; inhibition, % at 20 µM; HeLa PEG-Prom luciferase reporter, luminescence, overnight; AID 588405; hit rate 1.7% among 360,000;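 active = inhibition of at least 50% at 20 µM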
EBV LMP1 NFkB – inhibitors of Epstein-Barr LMP1-induced NF-kappaB reporter | inhibition, % at 12.5 µM | LMP1-induced NF-kappaB luciferase reporter cells, luminescence | hit rate 0.69% among 350,000; in the data active = inhibition above about 41%; inconclusive = no clear call, values can overlap the other calls
PAX8 inh HTS – inhibitors of PAX8 transcriptional activity in RMG-I cells; hit rate 1.2% among 360,000; RMG-I TPO-luciferase reporter, SteadyGlo, 24 h; inhibition, % at 12.6 µM;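 active = mean replicate inhibition at least 60% with every replicate also reaching 60%; inconclusive = only one of the two criteria is met; inactive = mean below 60% and not all replicates reaching 60%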;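 also: luciferase light reporting Pax8 driven TPO promoter activity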
Shn3 3UTR inh – Schnurri-3 reporter inhibition in Clone20 osteoblasts | hit rate 0.52% among 360,000 | inhibition, % at 12.5 µM | Clone20 osteoblast Shn3 3'UTR firefly luciferase, 24 h;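 active = mean inhibition of at least 75% with every replicate also reaching 75%; inconclusive = mean inhibition at least 75% but some replicate below; inactive = mean inhibition below 75%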
TRPM1 prom inh – reduces MITF-dependent TRPM1 promoter luciferase signal | hit rate 0.83% among 330,000 | inhibition, % at 12.5 µM | SK-MEL-5 TRPM1 promoter luciferase, 24 h;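 active = mean inhibition across replicates of 60% or more, whatever share of single replicates reaches that level; inconclusive = some that reach 60%, reason not given; inactive = mean inhibition across replicates below 60%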
HIF-2a inh – inhibitors of HIF-2a; inhibition, % at 18.8 µM; 786-0 RCC cells HIF-2a reporter, luciferase luminescence, overnight; hit rate 0.72% among 360,000;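 active = inhibition of the luminescence signal of 40% or more relative to plate controls, in a single-dose primary screen at 18.75 µM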
Hits are given with their value. Only some compounds are listed: those with a hit (about 2.8% of all), similar ones and a draw of the others.

Screening CN[C@H]1CC[C@@H](c2ccc(Cl)c(Cl)c2)c2ccccc21 returned Peg3 promoter 95.0, EBV LMP1 NFkB inactive, PAX8 inh HTS inactive, Shn3 3UTR inh inactive, TRPM1 prom inh inactive and HIF-2a inh inactive.
`O=C(c1ccc2c(c1)OCO2)N1CC(=O)N2[C@@H](CO)[C@H](c3ccc(C#CCC4CCCC4)cc3)[C@@H]2C1` gave PAX8 inh HTS inactive.
`COc1cccc(-c2ccc(C3[C@H]4CNC[C@@H]3N4C(=O)Nc3ccccc3OC)cc2)c1` (stereo not given in full) gave PAX8 inh HTS inactive.
Screening CCCC#Cc1ccc([C@@H]2[C@H](CO)N3CCCCN(Cc4ccncc4)C[C@@H]23)cc1 returned PAX8 inh HTS inactive.
`C[C@@H]1CCCCO[C@H](CN(C)C(=O)Nc2cccc3ccccc23)[C@@H](C)CN([C@@H](C)CO)C(=O)c2cc(NC(=O)CCCN(C)C)ccc2O1` gave PAX8 inh HTS inactive.
CCCC#Cc1ccc(CC[C@H]2O[C@H]3CC[C@H](CO)O[C@H]3C[C@@H]2n2cc(C(C)(C)O)nn2)cc1 was read as PAX8 inh HTS inactive.
Screening Cc1ccc2nc3n(c(=O)c2c1)-c1cc2ccccc2cc1C(=O)NC3Cc1ccccc1 (stereo not given) returned Peg3 promoter inactive, EBV LMP1 NFkB inactive, PAX8 inh HTS inactive, Shn3 3UTR inh inactive and HIF-2a inh inactive.
Screening CC1C/C(=C/c2cccs2)C(=O)/C(=C/c2cccs2)C1 (stereo not given) returned Peg3 promoter inactive, EBV LMP1 NFkB inactive, PAX8 inh HTS 71.6, Shn3 3UTR inh inactive, TRPM1 prom inh inactive and HIF-2a inh inactive.
For O=C(COC(=O)/C(=C/c1cccs1)c1cccs1)NC(c1ccccc1)c1ccccc1 the results were Peg3 promoter inactive, EBV LMP1 NFkB inactive, PAX8 inh HTS 93, Shn3 3UTR inh inactive, TRPM1 prom inh 71 and HIF-2a inh inactive.
CCNC(=O)C1(C)CCN(C(=O)c2ccccc2F)C1 (stereo not given) was read as Peg3 promoter inactive, PAX8 inh HTS 96, Shn3 3UTR inh inactive and HIF-2a inh inactive.
`Cc1ccc(C(=O)Nc2nc(-c3ccccn3)cs2)cc1S(=O)(=O)N1CCOCC1` gave Peg3 promoter inactive, EBV LMP1 NFkB inactive, PAX8 inh HTS 82, Shn3 3UTR inh 90, TRPM1 prom inh inactive and HIF-2a inh inactive.
`COc1ccc2c(Cl)c(C(=O)N/N=C/c3ccc4c(c3)OCO4)sc2c1` gave Peg3 promoter 51.2, EBV LMP1 NFkB inactive, Shn3 3UTR inh inactive, TRPM1 prom inh inactive and HIF-2a inh inactive.
Screening Cc1cccc(Oc2cc(NC(=O)c3ccccc3)cc([N+](=O)[O-])c2)c1 returned Peg3 promoter inactive, EBV LMP1 NFkB inactive, Shn3 3UTR inh 87, TRPM1 prom inh inactive and HIF-2a inh inactive.
`COc1ccc(S(=O)(=O)Nc2ccc3c(c2)C(=O)N([C@@H](C)CO)C[C@H](C)[C@@H](CN(C)C(=O)NC2CCCCC2)OCCCC[C@H](C)O3)cc1` gave PAX8 inh HTS inactive.
C[C@H](O)C#Cc1cnc2c(c1)C(=O)N([C@@H](C)CO)C[C@@H](C)[C@H](CN(C)Cc1ccc(-c3ccccc3)cc1)O2 was read as PAX8 inh HTS 72.
For COc1ccc2c3c([nH]c2c1)[C@@H](CO)N(C(=O)Nc1cccc(F)c1)CC31CCN(S(=O)(=O)c2cccc(C)c2)CC1 the results were PAX8 inh HTS 96.
`O=C(C[C@@H]1C[C@@H]2c3cc(NC(=O)C4CCOCC4)ccc3O[C@@H]2[C@@H](CO)O1)NCCN1CCCCC1` gave PAX8 inh HTS inactive.
`COc1cccc(CNC(=O)C[C@@H]2CC[C@H](NS(=O)(=O)c3ccccc3OC)[C@H](CO)O2)c1` gave PAX8 inh HTS inactive.
O=C(CN1C(=O)/C(=C/c2ccccc2)SC1=S)N1CCN(CCc2ccccn2)CC1 was read as Peg3 promoter 74.2, EBV LMP1 NFkB inactive, PAX8 inh HTS inactive, Shn3 3UTR inh inactive, TRPM1 prom inh inactive and HIF-2a inh inactive.
COc1ccccc1CCn1cnc(Cc2ccccc2)c1C(C)C was read as PAX8 inh HTS inactive and HIF-2a inh inactive.
